Data: PubChem BioAssay AID651785 (The Scripps Research Institute Molecular Screening Center, 2012)
About 950 (40%) of roughly 2,400 compounds were called active. Only a sample is shown. Values without a mark were called inactive. No stated cut-off is given here; in the data, active means inhibition above about 49%; inactive means the rest.

molecular target: Trace amine-associated receptor 1 (Homo sapiens) (UniProt Q96RJ0); assay: human TAAR1 antagonists, retest of hits, confirmation, cell-based, fluorescence (AID 651785); conditions: TAAR1-expressing cells, fluorescence antagonist read-out; at 3 µM; stronger effect = higher value;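 further: CHO-Ga16 host cells challenged with agonist PEA near its EC80; 0% = agonist at EC80 plus vehicle and 100% = vehicle with no agonist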
Sequence (Q96RJ0 whole entry, looked up, the tested form may be a part): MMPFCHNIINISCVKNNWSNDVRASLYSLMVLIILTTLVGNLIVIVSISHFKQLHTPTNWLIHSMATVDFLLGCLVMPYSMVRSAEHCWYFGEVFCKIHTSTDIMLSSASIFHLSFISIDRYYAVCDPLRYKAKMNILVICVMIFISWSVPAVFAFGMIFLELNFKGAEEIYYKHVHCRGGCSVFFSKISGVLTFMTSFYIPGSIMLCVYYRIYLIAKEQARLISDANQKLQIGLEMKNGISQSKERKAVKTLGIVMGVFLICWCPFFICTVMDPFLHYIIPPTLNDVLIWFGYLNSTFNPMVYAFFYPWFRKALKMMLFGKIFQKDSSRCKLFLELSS

Row | Compound | inhibition
1 | O=C1c2ccccc2C(=O)N1CCC#Cc1ccc2cc(C3(O)CCCCC3)oc(=O)c2c1 | 69.5% (active)
2 | COc1cc(/C=C2/C(=O)ON=C2C)ccc1OCc1ccccc1F | 61.3% (active)
3 | COc1ccc(OC)c2[nH]c(=O)c(CCNC(=O)C(=O)c3c[nH]c4ccccc34)cc12 | 49.5% (active)
4 | C/C(=N\Nc1ncc(Cl)cc1Cl)c1ccc(S(=O)(=O)NCc2ccco2)cc1 | 33%
5 | CC(C)N(Cc1ccccc1)C(=O)COC(=O)c1ccccc1SCC(=O)N1CCCC1 | 52.8% (active)
6 | O=C(N/N=C/c1ccc(OC(=O)c2ccccc2Cl)cc1)c1ccc(O)cc1 | 57% (active)
7 | COc1ccc(-c2cc(C(=O)N(C)Cc3ccc(OC)c(OC)c3OC)c3ccccc3n2)cc1OC | 56.9% (active)
8 | COc1ccc(/C=C/C(=O)Nc2ccc(C34CC5CC(CC(O)(C5)C3)C4)cc2)cc1OC | 57.9% (active)
9 | O=C(Oc1ccc(-c2nnco2)cc1)c1ccc(F)c(S(=O)(=O)N2CCOCC2)c1 | 61.4% (active)
10 | Cc1ccc(SCc2c(C(=O)N/N=C/c3cccnc3)nnn2-c2nonc2N)cc1 | 59.3% (active)
11 | CCOC(=O)C1=C(NC(=S)NC(=O)c2ccccc2)c2ccccc2CC1(C)C | 42.7%
12 | Cc1ccc2cccc(OCCCOc3ccccc3CO)c2n1 | 26.4%
13 | CCOc1ccc(NC(=O)N2CC=C(n3c(=O)[nH]c4ccccc43)CC2)cc1 | 39.5%
14 | CC(C)Oc1cc(F)ccc1-c1cc(C(=O)Nc2ccc(F)cc2)[nH]n1 | 46.1%
15 | O=C(NCCN1CCOCC1)c1ccccc1N1C(=O)[C@@H]2Cc3c([nH]c4ccccc34)C(c3cccc(Cl)c3)N2C1=O (stereo partly specified) | 39.5%
16 | COc1ccc(NC(=O)c2cc(-c3ccc(C)o3)nc3ccccc23)cc1 | 41.2%
17 | CCOC(=O)C1C(c2ccc(OC)c(OC)c2)c2c([nH][nH]c2=O)CC1(C)O (stereo unspecified) | 38.7%
18 | CSCCC(NC(=O)COc1ccccc1)C(=O)OCCOc1ccc(Br)cc1 (stereo unspecified) | 17.8%
19 | CSc1nc(-c2ccccc2)nc(C(Cl)Cl)n1 | 36.6%
20 | COc1ccc(CCNC(=O)c2ccc(CS(=O)(=O)c3ccc(Br)cc3)o2)cc1OC | 52.1% (active)
21 | CNC(=O)c1ccsc1NC(=O)c1ccc(S(=O)(=O)N2CCc3ccccc32)cc1 | 43.2%

Row | Compound | inhibition
22 | O=C(NCc1ccc2c(c1)OCO2)c1c(-c2ccsc2)sc2ccccc12 | 26.4%
23 | CCN=C1SC(CC(=O)Nc2ccc(C)cc2)C(=O)N1CC (stereo unspecified) | 59.2% (active)
24 | Cc1cccc(C)c1NC(=O)CNC(=O)C1CCCC1 | 2.87%
25 | CSCCC(NC(=O)COc1ccccc1)C(=O)OCC(=O)c1cc2ccccc2o1 (stereo unspecified) | 33.3%
26 | O=C(O)c1ccc(NC(=O)c2cn(-c3ccccc3)nc2-c2ccc(Cl)cc2)cc1 | 46.9%
27 | COc1ccc(C(=O)Oc2ccc(-c3nnco3)cc2)cc1S(=O)(=O)N1CCOCC1 | 47.2%
28 | CC(=O)N1CCN(C(=O)c2cc(-c3ccc(Cl)s3)nc3ccccc23)CC1 | 38.7%
29 | COC(=O)Cc1nnn2c1[C@H](C)[C@H](c1ccccc1Br)OCC2 | 65.9% (active)
30 | Oc1ccc(/C=N/Nc2nc(-c3ccccc3F)nc3ccccc23)c(O)c1 | 55.8% (active)
31 | O=C(NCC1CCCO1)c1cc2c([nH]c3ccccc32)c(-c2ccc(F)cc2)n1 (stereo unspecified) | 46%
32 | O=C(NCCN1CCOCC1)c1ccc(/C=C2\Sc3ccccc3N(Cc3ccc(F)cc3)C2=O)cc1 | 52.2% (active)
33 | COc1ccc2[nH]c(=O)c(CN(Cc3cccnc3)S(=O)(=O)c3ccccc3F)cc2c1 | 55% (active)
34 | COc1cc(OC)cc(C(=O)OCC(=O)Nc2sccc2C(N)=O)c1 | 48.2%
35 | COc1ccc(C(=O)Nc2cccc(NC(=O)c3ccc(OC)cc3OC)n2)c(OC)c1 | 45.9%
36 | Cc1ccc2c(c1)N(CC(=O)NCCc1ccc(Cl)cc1)C(=O)c1cccnc1O2 | 50.5% (active)
37 | NNC(=O)CNC(c1ccccc1)c1cc(Cl)ccc1NC(=O)c1ccccc1 (stereo unspecified) | 34.3%
38 | Cc1nc(N2CCN(c3ccccn3)CC2)c2c(C)c(C(=O)Nc3ccc(F)cc3)sc2n1 | 53% (active)
39 | CCOc1ccc(N2CC(C(=O)N/N=C/c3sccc3C)CC2=O)cc1 (stereo unspecified) | 9.4%
40 | N#Cc1cccc(NC(=O)COC(=O)c2ccccc2C(=O)c2ccc(Cl)c([N+](=O)[O-])c2)c1 | 52.5% (active)
41 | COc1ccc(NC(=O)C2CCCN(S(=O)(=O)c3cccc4cccnc34)C2)cc1OC (stereo unspecified) | 45.3%
42 | O=C(OCC(=O)N(CCc1ccccc1)Cc1ccccc1)c1ccccc1[N+](=O)[O-] | 47.4%

Row | Compound | inhibition
43 | O=C(COC(=O)c1c2c(nc3ccccc13)CCCC2)c1ccc(Br)s1 | 41%
44 | Nc1nonc1-n1nnc(C(=O)N/N=C/c2c[nH]c3ccccc23)c1-c1ccccc1 | 33.6%
45 | COc1ccc(N(CC(=O)N/N=C/c2cccs2)S(=O)(=O)c2ccc(OC)c(OC)c2)cc1 | 42.2%
46 | COc1ccc(-c2cc(C(=O)Nc3ccccc3O)c3ccccc3n2)cc1 | 59% (active)
47 | O=C(Nc1ccccc1-c1nnn(CC(=O)N2CCN(c3ccccc3)CC2)n1)c1cccs1 | 52.1% (active)
48 | COC(=O)Cc1nnn2c1[C@H](C)[C@H](c1ccccc1[N+](=O)[O-])OCC2 | 30.1%
49 | OC(c1ccccc1)(c1ccccc1)C1CCN(CCCOc2ccc(-c3ccsc3)cc2)CC1 | 43.2%
50 | Oc1ccccc1N1CCN(c2ncnc3sc(-c4ccccc4)cc23)CC1 | 47.6%
51 | CCc1ccc2c(c1)NC(=O)C2(C)Cc1ccc(OC(F)(F)F)cc1 (stereo unspecified) | 44.5%
52 | C[C@H](O)[C@@H]1C(=O)N2CCc3c([nH]c4c(-c5ccc6c(c5)OCO6)cccc34)[C@@H]2C[C@@H]1N(C)C(=O)c1ccco1 | 37.4%
53 | O=S1(=O)c2c(cccc2N2CCCCC2)O[C@H](COCc2ccccc2)CN1C1CC1 | 32.1%
54 | COc1ccc(S(=O)(=O)N2CCCC(C(=O)Nc3ccc(NC(=O)c4ccccn4)cc3)C2)cc1 (stereo unspecified) | 56.2% (active)
55 | O=C(Nc1ccc(-c2nnc(-c3ccccc3)o2)cc1)c1ccc(Br)o1 | 21.3%
56 | Cc1onc(-c2c(F)cccc2Cl)c1C(=O)Nc1cccc(S(=O)(=O)N2CCCCC2)c1 | 46%
57 | Cc1cc(C(C)(C)C)oc1C(=O)N(CC(=O)NC1CCCC1)Cc1ccc(Cl)cc1 | 43.7%
58 | Cc1cc(Br)ccc1NC(=O)c1cnc(N2CCN(c3ccccn3)CC2)c2ccccc12 | 55.2% (active)
59 | Cc1nn(-c2ccccc2)c(C)c1NC(=O)COC(=O)c1cc(Cl)ccc1O | 56.2% (active)
60 | Cc1ccc(-n2c(C)cc(/C=N\NC(=O)CC(=O)NC(C)C)c2C)cc1 | 97.9% (active)
61 | CC(C)(C)OC(=O)NCCCCCNC(=O)c1nc[nH]c1C(=O)NCc1ccccc1 | 37.2%
